# Assay results taken from PubChem BioAssay (EPA / NIEHS).
# Where “and” joins values, the source holds several entries; their conditions need not be identical. Identical values can stand only once. Records with an inconclusive call do not appear. Where a structure was tested more than once in an assay, its records may differ in their call. Calls of active or inactive are those of the source. Rule for the calls, unless noted: active = hit-call score of the fitted dose curve at least 0.9, where 1 is the maximum; inactive = score below 0.9.
# Experiments:
# [1] = IUF_NPC2c_oligodendrocyte_migration_120hr: Leibniz Research Institute for Environmental Medicine (IUF) 120-hour Neural Progenitor Cell Migration Assay for Oligodendrocyte Migration (NPC2c) (AID 2284297)
# How it was run: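 Read-out is the mean distance of O4-positive oligodendrocytes from the sphere core edge at 120 h, normalized to radial glia migration and fitted in the gain direction against DMSO. Spheres of primary human neural progenitors differentiated on laminin under continuous compound exposure.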
# [2] = IUF_NPC2a_radial_glia_migration_120hr: Leibniz Research Institute for Environmental Medicine (IUF) 120-hour Neural Progenitor Cell Migration Assay for Radial Glia Migration (NPC2a) (AID 2284298)
# How it was run: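 Readout: distance in um from sphere core edge to migration-area edge, derived from Hoechst nuclei density with a threshold-defined polynomial boundary. Spheres: hNPC, GW 16-19, 0.3 mm, on PDL/laminin; exposure 5 days; DMSO is baseline.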
# [3] = IUF_NPC2a_radial_glia_migration_72hr: Leibniz Research Institute for Environmental Medicine (IUF) 72-hour Neural Progenitor Cell Migration Assay for Radial Glia Migration (NPC2a) (AID 2284299)
# How it was run: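 Human fetal neural progenitor spheres (0.3 mm) plated on poly-D-lysine/laminin in N2 differentiation medium and exposed from day 0 at 7 concentrations; radial glia migration distance from sphere edge measured at 72 h on brightfield images, mean of four directions, vs DMSO.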
# [4] = IUF_NPC2b_neuronal_migration_120hr: Leibniz Research Institute for Environmental Medicine (IUF) 120-hour Neural Progenitor Cell Migration Assay for Neuron Migration (NPC2b) (AID 2284300)
# How it was run: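 Read-out is mean distance from sphere edge to each TUBB3-positive neuron at 120 h, expressed relative to radial glia migration distance and to DMSO baseline. Single 0.3 mm human NPC spheres differentiated on laminin under continuous compound exposure.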
# [5] = IUF_NPC3_neuronal_differentiation_120hr: Leibniz Research Institute for Environmental Medicine (IUF) 120-hour Neuronal Differentiation Assay (NPC3) (AID 2284301)
# How it was run: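 Primary human fetal neural progenitor spheres (GW 16-19, 0.3 mm) plated on poly-D-lysine/laminin in N2 medium, exposed from day 0 for 120 h with half-medium refresh at day 3. TUBB3+ cells as percent of Hoechst nuclei in migration area; DMSO baseline.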
# [6] = IUF_NPC4_neurite_length_120hr: Leibniz Research Institute for Environmental Medicine (IUF) 120-hour Neuronal Morphology Assay for Neurite Length (NPC4) (AID 2284302)
# How it was run: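 Human fetal cortex (GW 16-19) neural progenitor spheres, 0.3 mm, were plated on poly-D-lysine/laminin in N2 differentiation medium and exposed from day 0 for 120 h, half-feeding at day 3. Mean TUBB3+ neurite length (µm) came from skeletonized images, relative to DMSO.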
# [7] = IUF_NPC4_neurite_area_120hr: Leibniz Research Institute for Environmental Medicine (IUF) 120-hour Neuronal Morphology Assay for Neurite Area (NPC4) (AID 2284305; active = hit-call score of the fitted dose curve at least 0.9, where 1 is the maximum)
# How it was run: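 Human fetal cortex-derived neural progenitor spheres (0.3 mm, GW 16-19) plated on poly-D-lysine/laminin in N2 differentiation medium and exposed from day 0 for 120 h across 7 concentrations plus solvent control. Neurite area is mean pixel area per TUBB3-positive neuron via skeletonization, analysed relative to DMSO.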
# [8] = IUF_NPC2-5_cytotoxicity_72hr: Cytotoxicity Assessment at 72 hours in the Leibniz Research Institute for Environmental Medicine (IUF) Neural Progenitor Cell Migration and Differentiation Assay for Cytotoxicity (NPC2-5) (AID 2284306; active = hit-call score of the fitted dose curve at least 0.9, where 1 is the maximum;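 note: LDH release into supernatant measured by resorufin fluorescence marking membrane damage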)
# How it was run: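 Human fetal (GW 16-19) neural progenitor spheres, 0.3 mm, plated on poly-D-lysine/laminin in N2 differentiation medium and exposed from day 0 to 7 concentrations plus solvent control (DMSO ≤0.1%). LDH-dependent resazurin-to-resorufin fluorescence in supernatant at 72 h.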
# [9] = IUF_NPC2-5_cytotoxicity_120hr: Cytotoxicity Assessment at 120 hours in the Leibniz Research Institute for Environmental Medicine (IUF) Neural Progenitor Cell Migration and Differentiation Assay (NPC2-5) (AID 2284307; active = hit-call score of the fitted dose curve at least 0.9, where 1 is the maximum;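 for AC50: LDH released into supernatant as membrane damage marker via resorufin fluorescence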)
# How it was run: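 Sphere plating starts differentiation and exposure together at day 0. Compound solution is half-replaced on day 3. At 120 h, medium supernatant is taken for an LDH membrane-integrity read based on resazurin reduction to resorufin fluorescence.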
# [10] = IUF_NPC2-5_cell_number_120hr: Cell Number Assessment at 120 hours in the Leibniz Research Institute for Environmental Medicine (IUF) Neural Progenitor Cell Migration and Differentiation Assay (NPC2-5) (AID 2284308);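 note: count of Hoechst-stained nuclei in migration zone around plated human neural progenitor spheres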
# How it was run: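 hNPC spheres, one per well, PDL/laminin, N2 medium, 37C, 5% CO2. Dosing day 0 → half-medium change with fresh compound day 3 → fix 120 h. Readout: Hoechst+ nuclei count, migration area; 7 concentrations plus solvent control.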
# [11] = IUF_NPC2-5_viability_120hr: Viability Assessment at 120 hours in the Leibniz Research Institute for Environmental Medicine (IUF) Neural Progenitor Cell Migration and Differentiation Assay (NPC2-5) (AID 2284312)
# How it was run: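 Human fetal (GW 16-19) neural progenitor spheres of 0.3 mm were plated on poly-D-lysine/laminin in N2 differentiation medium and exposed from day 0 for 120 h, with half-medium refresh at day 3. Viability was read as alamar blue resazurin-to-resorufin fluorescence against DMSO.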
# [12] = CCTE_Mundy_HCI_iCellGluta_NOG_NeuriteLength: CCTE's Neurite Outgrowth Assay in iCellGluta cells for Neurite Length, Mundy Lab (AID 2284318; active = hit-call score of the fitted dose curve at least 0.9, where 1 is the maximum)
# How it was run: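 Automated high-content imaging of betaIII-tubulin (Alexa Fluor-488) and Hoechst-stained cells gave neurite length, normalized to the DMSO baseline.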
# [13] = TAMU_PeakParms_SingleDonor1434_Asystole: Texas A&M University (TAMU) 1.5-hr Human Induced Pluripotent Stem Cell (iPSC)-derived Cardiomyocytes Calcium (Ca+2) Flux Assay for Cardiotoxicity: Asystole (quiescence of beating) (AID 2284328; active = hit-call score of the fitted dose curve at least 0.9, where 1 is the maximum)
# How it was run: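 Human iPSC-derived cardiomyocytes (donor 1434) were exposed to 0.2, 1, 10 and 100 uM compound in 0.5% DMSO for 90 min at 37C. Ca2+-dye fluorescence gave average peak frequency; POD is EC95, a 95% beat-rate drop versus DMSO.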
# [14] = IUF_NPC1_cytotoxicity_72hr: Cytotoxicity Assessment at 72 hours in the Leibniz Research Institute for Environmental Medicine (IUF) Neural Progenitor Cell Proliferation Assay (NPC1) (AID 2284332; active = hit-call score of the fitted dose curve at least 0.9, where 1 is the maximum;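 note: rising LDH signal means more cytotoxicity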)
# How it was run: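 Human fetal neural progenitor spheres (0.3 mm) in EGF/FGF proliferation medium, 37C, exposed 72 h without renewal. LDH release in supernatant read by resorufin fluorescence; gain of signal scored relative to dynamic range.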
# [15] = CCTE_Mundy_HCI_iCellGluta_NOG_NeuronCount: CCTE's Neurite Outgrowth Assay in iCellGluta cells for Neuron Count, Mundy Lab (AID 2284340; active = hit-call score of the fitted dose curve at least 0.9, where 1 is the maximum;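 note: cells fixed about 48 h after compound addition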)
# How it was run: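 Neuron count read by automated high-content imaging of Hoechst 33342 and betaIII-tubulin/Alexa Fluor-488 labelling in human iPSC glutamatergic neurons. Activity fitted relative to DMSO.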
# [16] = CCTE_Mundy_HCI_iCellGluta_NOG_NeuriteCount: CCTE's Neurite Outgrowth Assay in iCellGluta cells for Neurite Count, Mundy Lab (AID 2284342; active = hit-call score of the fitted dose curve at least 0.9, where 1 is the maximum;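 note: chemical exposure about 48 hours starting 2 hours after plating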)
smiles,measurement,setting,value
[CH3][Hg][Cl],outcome,[1],inactive
same,AC50,[2],1.05 µM (active) and 160 nM (active)
same,AC50,[3],1.11 µM (active) and 255 nM (active)
same,AC50,[4],138 nM (active)
same,outcome,[4],inactive
same,AC50,[5],325 nM (active) and 124 nM (active)
same,AC50,[6],298 nM (active) and 69.7 nM (active)
same,AC50,[7],629 nM (active) and 78.3 nM (active)
same,outcome,[8],inactive
same,AC50,[9],275 nM (active)
same,outcome,[9],inactive
same,AC50,[10],823 nM (active) and 130 nM (active)
same,AC50,[11],276 nM (active)
same,outcome,[11],inactive
same,AC50,[12],76.3 nM (active)
same,outcome,[13],inactive
same,outcome,[14],inactive
same,AC50,[15],80.6 nM (active)
same,AC50,[16],96.5 nM (active)
